Measured values published in the supplement of paper PMC6522484.
± gives the standard deviation of the averaged measurements.

Columns and labels:
DLD1 [1] = test: cell viability (CellTiter-Glo) relative to plate median (fraction of plate median); higher = more viable cells; conditions: 5 µM; treatment time 24 h; reporter: 7TFP
How it was run: (§1)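 After seeding in 384-well plates, colorectal cancer cell lines carrying stable lentiviral TCF/Wnt firefly luciferase reporters (7TFP or TCF4/Wnt) were left 24 h. Library compounds were then added at a final 5 µM for 24 h. A Tecan F500 reader measured firefly luciferase or CellTiterGlo luminescence on parallel plates, with each well normalised to the plate median by webcellHTS2 (additive, no log transformation), and two independent replicates averaged.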

HCT116 = test: as above; conditions: 5 µM; treatment time 24 h; reporter: TCF4/Wnt
How it was run: as §1

SW480 [2] = test: as above; conditions: 5 µM; treatment time 24 h; reporter: 7TFP
How it was run: as §1

DLD1 [3] = test: TCF/Wnt firefly luciferase reporter signal relative to plate median (fraction of plate median); higher = higher Wnt reporter signal; conditions: 5 µM; treatment time 24 h; reporter: 7TFP
How it was run: as §1

SW480 [4] = test: as above; conditions: 5 µM; treatment time 24 h; reporter: 7TFP
How it was run: as §1

| Structure (SMILES) | cell viability (DLD1 [1]) | cell viability (HCT116) | cell viability (SW480 [2]) | TCF/Wnt firefly luciferase reporter signal (DLD1 [3]) | TCF/Wnt firefly luciferase reporter signal (SW480 [4]) |
| --- | --- | --- | --- | --- | --- |
| O=C(NC(=O)c1c(F)cccc1F)Nc1cc(Cl)c(OC(F)(F)C(F)C(F)(F)F)cc1Cl (stereo not given) | 0.985 ± 0.05 | 0.984 ± 0.066 | 0.987 ± 0.013 | 0.907 ± 0.028 | 1.03 |
| NCC(O)c1ccc(O)cc1 (stereo not given) | 0.972 ± 0.097 | 0.923 ± 0.015 | 0.972 ± 0.011 | 0.954 ± 0.21 | 0.943 ± 0.043 |
| CN1CCc2cc3c(cc2C1O)OCO3 (stereo not given) | 1.01 ± 0.026 | 1.03 ± 0.047 | 0.995 ± 0.021 | 0.956 ± 0.037 | 0.942 ± 0.064 |
| CN(C)C(=O)Oc1ccc[n+](C)c1 | 1.04 ± 0.042 | 1.04 ± 0.11 | 1.02 | 1.08 ± 0.078 | 1.05 ± 0.035 |
| CNC(=O)Oc1ccccc1OC(C)C | 0.98 ± 0.0071 | 0.983 ± 0.0042 | 0.986 ± 0.014 | 0.913 ± 0.19 | 1.01 ± 0.016 |
| COC1C(O)C(O[C@H]2CC[C@]3(C=O)C4C(CC[C@]3(O)C2)[C@@]2(O)CC[C@H](C3=CC(=O)OC3)[C@@]2(C)C[C@H]4OC(C)=O)OC(C)C1OC(C)=O (stereo not given in full) | 0.929 ± 0.11 | 1.03 ± 0.083 | 0.941 ± 0.044 | 0.828 ± 0.042 | 0.83 ± 0.069 |
| CC(C)C[C@H]1C(=O)N2CCC[C@H]2[C@]2(O)O[C@](NC(=O)[C@@H]3C=C4c5cccc6[nH]c(Br)c(c56)C[C@H]4N(C)C3)(C(C)C)C(=O)N12 | 1.05 ± 0.014 | 0.974 ± 0.08 | 1.07 ± 0.014 | 0.985 ± 0.021 | 0.931 ± 0.052 |
| CC[C@@]1(O)C[C@H](O[C@H]2C[C@H](N(C)C)[C@H](O)[C@H](C)O2)c2c(cc3c(c2O)C(=O)c2c(O)ccc(O)c2C3=O)[C@H]1C(=O)OC | 0.893 ± 0.075 | 0.548 ± 0.029 | 1.05 ± 0.042 | 0.569 ± 0.068 | 0.711 ± 0.016 |
| CON1C(=O)[C@H]2NC(=O)[C@]13Oc1cc(O)c(Cl)cc1[C@@H]3SS2 [Aspirochlorine] | 0.736 ± 0.087 | 0.918 ± 0.017 | 0.841 ± 0.026 | 0.981 ± 0.28 | 1 ± 0.035 |
| COc1cc(OC)c(OC)cc1C=O | 0.981 ± 0.13 | 1.01 ± 0.035 | 0.988 ± 0.06 | 0.925 ± 0.0042 | 0.963 ± 0.04 |
| c1cc2c(cc1[C@H]1OC[C@H]3[C@@H]1CO[C@H]3c1ccc3c(c1)OCO3)OCO2 | 1.03 ± 0.014 | 1.03 ± 0.13 | 0.952 ± 0.068 | 1.09 ± 0.064 | 0.932 ± 0.21 |
| C[C@]12CCC(=O)C[C@@H]1CC[C@@H]1[C@@H]2CC[C@]2(C)C(=O)CC[C@@H]12 [5alpha-ANDROSTAN-3,17-DIONE] | 0.895 ± 0.095 | 1.07 | 0.959 ± 0.052 | 0.959 ± 0.086 | 0.9525 ± 0.005 |
| COc1cc([C@@H]2c3cc4c(cc3[C@H](OC(C)=O)[C@H]3COC(=O)[C@H]23)OCO4)cc(OC)c1OC | 0.91 ± 0.17 | 0.567 ± 0.042 | 1.205 ± 0.0071 | 0.759 ± 0.0078 | 0.702 ± 0.02 |
| CN1C[C@H](C(=O)N[C@]2(C)O[C@@]3(O)[C@@H]4CCCN4C(=O)[C@H](Cc4ccccc4)N3C2=O)C[C@@H]2c3cccc4[nH]cc(c34)C[C@H]21 | 0.89 ± 0.098 | 0.878 ± 0.054 | 1 ± 0.037 | 0.9 ± 0.052 | 0.884 ± 0.0057 |
| COc1cccc2c1cc([N+](=O)[O-])c1c(C(=O)O)cc3c(c12)OCO3 | 0.983 ± 0.052 | 1.06 ± 0.098 | 1.01 ± 0.018 | 1.28 ± 0.12 | 1.1 ± 0.13 |
| COP(=S)(OC)SCn1nnc2ccccc2c1=O | 0.983 ± 0.02 | 0.939 ± 0.049 | 0.955 ± 0.0071 | 0.991 ± 0.13 | 0.903 ± 0.14 |
| O=C1c2ccccc2-c2cccc3cccc1c23 | 1 ± 0.084 | 0.852 ± 0.088 | 0.991 ± 0.028 | 0.912 ± 0.056 | 0.987 ± 0.033 |
| CC1(C)C(=O)C=C[C@@]2(C)C1=C(O)C(=O)[C@]1(C)[C@@H]2CC[C@@]2(C)[C@H](c3ccoc3)C[C@H]3O[C@]321 | 0.925 ± 0.029 | 1.13 ± 0.057 | 0.91 ± 0.034 | 0.986 ± 0.062 | 1.02 ± 0.055 |
| C1CCc2nnnn2CC1 | 0.931 ± 0.05 | 1.05 ± 0.035 | 0.925 ± 0.052 | 0.963 ± 0.017 | 1.11 ± 0.042 |
| O=C1C=C2C(=CCOC2O)O1 (stereo not given) | 0.883 ± 0.19 | 0.606 ± 0.2 | 0.9575 ± 0.0064 | 0.993 ± 0.18 | 0.499 ± 0.025 |
| C[C@]12CC[C@H]3[C@@H](CCC4=CC(=O)CC[C@@]43C)[C@@H]1CC[C@@H]2O | 1.03 ± 0.021 | 1.15 ± 0.17 | 1.045 ± 0.0071 | 0.967 ± 0.061 | 1.04 ± 0.092 |
| Nc1ncn[nH]1 | 0.973 ± 0.067 | 1.09 ± 0.11 | 1 ± 0.029 | 0.957 ± 0.089 | 0.978 ± 0.012 |
| CC(C)=CCCC1(C)C=Cc2c(O)c3c(c(CC=C(C)C)c2O1)OC12C(CC4CC1C(C)(C)OC2(C/C=C(/C)C(=O)O)C4O)C3=O (stereo not given) | 0.979 ± 0.087 | 1.04 ± 0.014 | 1.08 ± 0.028 | 0.975 ± 0.027 | 0.807 ± 0.036 |
| COc1ccc(C(=O)O[C@H]2CC[C@@]3(C)[C@@H]4CC[C@H]5[C@]6(O)C[C@H](O)[C@@]7(O)[C@@H](CN8C[C@@H](C)CC[C@H]8[C@@]7(C)O)[C@]6(O)C[C@@]53O[C@]24O)cc1OC | 0.98 ± 0.043 | 0.942 ± 0.083 | 1.02 ± 0.099 | 1.03 ± 0.14 | 1.05 ± 0.087 |
| O=c1c(O)c(-c2ccc(O)c(O)c2)oc2c(O)c(O)cc(O)c12 | 0.905 ± 0.12 | 1.1 ± 0.085 | 0.9465 ± 0.00071 | 0.9395 ± 0.0035 | 0.916 ± 0.033 |
| c1ccc2c(c1)sc1ccccc12 | 1 ± 0.026 | 0.97 ± 0.11 | 1.01 ± 0.049 | 0.867 ± 0.033 | 0.935 ± 0.036 |
